# USP8 inh – blocks human USP8 ubiquitin-rhodamine cleavage | P40818 | purified USP8, Ub-rhodamine cleavage fluorescence, 30 min | 4.2% of 47,000 active | AID 1645853 | inhibition, % at 20 µM
# USP30 inh – inhibitors of human USP30 deubiquitinase; inhibition, % at 25 µM; AID 1645860; 5.3% of 47,000 active; Q70CQ3; purified USP30, Ub-rhodamine cleavage fluorescence
# Target sequence (Q70CQ3 whole entry, looked up): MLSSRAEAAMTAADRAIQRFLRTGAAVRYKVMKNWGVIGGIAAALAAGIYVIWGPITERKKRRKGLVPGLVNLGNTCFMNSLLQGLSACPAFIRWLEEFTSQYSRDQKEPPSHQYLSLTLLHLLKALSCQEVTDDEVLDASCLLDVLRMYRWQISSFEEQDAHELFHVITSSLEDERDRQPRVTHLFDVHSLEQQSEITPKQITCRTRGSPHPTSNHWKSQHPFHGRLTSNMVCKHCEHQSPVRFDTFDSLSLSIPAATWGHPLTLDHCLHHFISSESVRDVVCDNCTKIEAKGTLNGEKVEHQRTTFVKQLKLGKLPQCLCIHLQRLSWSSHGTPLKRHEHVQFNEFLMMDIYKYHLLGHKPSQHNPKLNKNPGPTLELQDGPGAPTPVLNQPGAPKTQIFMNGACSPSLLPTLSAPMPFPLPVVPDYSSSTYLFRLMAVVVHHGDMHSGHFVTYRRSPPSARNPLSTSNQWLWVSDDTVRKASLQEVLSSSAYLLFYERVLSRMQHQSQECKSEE
# USP10 block – human USP10 deubiquitinase inhibition; 1.1% of 47,000 active; inhibition, % at 20 µM; purified USP10, Ub-rhodamine fluorescence, 60 min
# USP17 block – blocks human USP17 ubiquitin-rhodamine cleavage; A8MUK1; purified USP17, Ub-rhodamine cleavage fluorescence, 3 h; inhibition, % at 50 µM; 6.5% of 47,000 active
# USP28 block – inhibitors of human USP28 deubiquitinase | purified USP28, Ub-rhodamine cleavage fluorescence, 30 min | Q96RU2 | 3% of 47,000 active | AID 1645857 | inhibition, % at 25 µM
# Starred values were filed as active, the others as inactive; i = inactive; . = no result shown. Hits are enriched below; roughly 14% of the tested compounds scored in any of these assays. Cut-off read from the data, not from the text of the source: active = inhibition above about 30%; inactive = the rest.
SMILES,USP8 inh,USP30 inh,USP10 block,USP17 block,USP28 block
Cc1ccc2c(c1)[C@]1(C(=O)N2)[C@@H]2C(=O)N(c3cccc(C(F)(F)F)c3)C(=O)[C@@H]2C2CCCN21 (some centres undefined),-227.6,i,-4.4,-178.3,-247.3
CC(C)c1ccc(O)c(NC(=O)c2nc(-n3cnnc3)ccc2Br)c1,14.9,9.8,23.7,3.2,-3.1
Cc1nc(NCc2ccccc2)ncc1C(=O)NCc1ccc2c(c1)OCO2,1.2,-238.4,-1.4,3.1,-9.5
COc1ccc(C2[C@@H]3CCCC[C@]3(O)CCN2Cc2ccc(C)cc2)cc1 (some centres undefined),-20.6,-118.8,-5.9,-26.4,-18.5
O=C(O)c1ccccc1C(=O)N1CCN(c2ccc(C(F)(F)F)cn2)CC1,15.0,31.9*,-0.1,19.0,2.9
O=C(Cn1c(-c2ccc(F)cc2)nc2ccccc21)NC1CCCCC1,33.6*,-5.8,-2.8,19.0,-9.0
CN(C)C(=O)c1ccc2c(c1)N(CC(=O)Nc1ccc(Cl)cc1)C(=O)C1CCCCN21 (centres undefined),-14.7,-62.2,-5.1,-5.2,-30.1
COc1ccc(-c2cc(C(F)F)n3ncc(C(=O)NCC4CCCO4)c3n2)cc1 (centres undefined),0.1,.,-3.8,33.5*,.
CN(C)C(Cc1ccccc1)C(=O)c1ccc2c(c1)NC(=O)CO2 (centres undefined),-1.1,-0.7,3.6,-0.7,6.2
O=c1[nH]c2cc(Cl)c(Cl)cc2nc1-c1ncc(C(F)(F)F)cc1Cl,9.4,5.9,6.2,1.5,-9.2
c1ccc(-n2nnc(-c3noc(-c4ccccn4)n3)c2-c2ccncc2)cc1,32.1*,4.5,4.0,63.5*,19.6
Cc1ccc(NC(=O)CC2Nc3ccccc3NC2=O)cc1[N+](=O)[O-] (centres undefined),65.8*,48.8*,0.1,41.0*,13.6
Cc1cc(C(=O)COc2ncnc3sccc23)c(C)n1CC1COc2ccccc2O1 (centres undefined),5.6,-120.2,-9.5,.,-28.8
COc1ccc2nc(-c3cccc(NC(=O)C4CCCC4)c3)cn2n1,-0.5,1.5,2.7,28.7,0.2
Cc1nc(C)n(CC2CCCN2Cc2nc(C)c(C)o2)n1 (centres undefined),-19.9,-177.1,-2.6,-42.1,-45.2
CCn1cc(C(=O)NC(C)c2ccc(F)cc2)c(=O)c2ccc(C)nc21 (centres undefined),-6.8,-169.6,-5.1,13.7,-15.4
CCC(=O)Nc1nc2cc(NC(=O)Nc3ccc(C)cc3)ccc2s1,46.6*,42.2*,30.0*,22.4,15.2
Cc1ccccc1CNC(=O)C1CCCN(S(=O)(=O)N2CCCCCC2)C1 (centres undefined),-14.4,39.2*,-3.3,-4.6,0.0
O=C(Nc1cccc(OC(=O)c2ccc(Cl)cc2)c1)c1ccc(Cl)cc1,18.0,-3.2,12.8,63.3*,4.3
Cn1c(NC(=O)c2ccc(Cl)cc2)c(-c2ccccn2)c(=O)c2ccccc21,42.7*,-6.7,-9.4,20.6,7.4
CC(C)(C)c1ccc(C(=O)Nc2ccc(Cn3cncn3)cc2)cc1,-13.1,3.1,-3.8,3.3,55.5*
CCC(=O)Nc1nc2cc(NC(=O)c3ccccc3C)ccc2s1,10.3,24.5,1.3,4.5,7.0
COc1cccc2cc(C(=O)Nc3ccc4c(c3)OCCO4)oc12,0.0,0.5,6.9,0.7,51.4*
COc1ccc(-c2cnn(-c3ccc(NC(=O)Nc4cccc(C(F)(F)F)c4)cc3)c2)cc1,31.3*,13.3,23.8,.,0.6
Cc1cccc(OCc2nc(-c3ccnc(N4CCCC4)c3)no2)c1,9.9,18.1,-1.6,9.9,32.0*
Cc1ccn(-c2ccc(NC(=O)C3CCCCC3)cc2)n1,11.6,10.2,4.8,57.1*,11.0
CCN1CCN(c2ccc(C(=O)OC)cc2NC(=O)c2sc3cc(Cl)ccc3c2Cl)CC1,19.9,47.6*,0.5,12.2,13.4
CCc1ccc(S(=O)(=O)Nc2ccc(-c3nnc(-c4ccccc4)o3)cc2)cc1,32.2*,32.3*,47.0*,26.5,32.7*
CC1=C[C@H]2N(c3ccc(C)cc31)[C@H](C(=O)c1cccs1)[C@@H](C(=O)c1ccc(F)cc1)[C@]21C(=O)Nc2ccccc21,77.6*,-72.1,0.8,59.4*,1.5
CC1=C(c2ccc(F)cc2)S(=O)(=O)N=C1Nc1cccc(F)c1,9.1,9.5,8.2,-45.1,1.4

# Bioassay records from PubChem BioAssay.
